# HSP90 inh – blocks HSP90-mediated luciferase refolding in reticulocyte lysate; Rabbit reticulocyte lysate, luciferase refolding luminescence, 3 h; inhibition, % at 5.6 µM; actives 0.91% (n = 290,000); AID 1789;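 active = inhibition above the screen-wide mean plus 3 SD, computed separately per campaign, cut at about 16% in these data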;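 note: inhibitors lower the luminescence because luciferase stays unfolded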
# Platelet DG rel – modulates dense granule release in human platelets; human platelet-rich plasma, SFLLRN dense granule ATP release, luminescence; inhibition, %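 (compounds screened at 7.5 µM in platelet-rich plasma)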; actives 0.22% (n = 300,000);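 active = mean replicate score, as percent of positive control, at or above 50; inconclusive = mean below 50 but at least one replicate at or above 50; inactive = mean and every replicate below 50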
# TWEAK-Fn14 inh – blocks TWEAK-Fn14 interaction in a reporter cell assay; TWEAK-stimulated Fn14 reporter cells, luciferase luminescence, 8 h; inhibition, % at 10 µM; actives 2% (n = 360,000); in the data active = inhibition above about 50%
# TRAIL sens C8 – caspase-8 TRAIL sensitization; NB7+C8 cells + TRAIL, ATPlite viability luminescence; inhibition (viability loss, TRAIL sensitization), % at 10 µM; actives 1% (n = 360,000); AID 624354;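 active = compounds causing at least 50% loss of cell viability in the single-dose screen, relative to plate controls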
# TROY signal inh – TROY signaling inhibition; actives 0.98% (n = 360,000); inhibition, % at 10 µM; Q293 LMP1-TROYcd NF-kB luciferase reporter, 4 h; AID 1347056;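 active = compounds whose plate-normalised and pattern-corrected inhibition of the luciferase reporter signal at the single screening dose is 50% or more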
# PPC-1+TRAIL kill – PPC-1 cancer cell killing with TRAIL present; actives 0.41% (n = 220,000); PPC-1 cells + TRAIL, ATPLite viability luminescence; cell killing (% activity), % at 4 µM or 5 µM;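 active = cell killing above 50% in the first pass at 4 µM, then a duplicate retest at 5 µM averaging 50% or more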
# Hits are given with their value; - = inactive; ? = inconclusive; . = not tested or not shown; ! = a repeat was not active. An excerpt weighted towards active compounds, which were near 3.5% of everything screened.
SMILES,HSP90 inh,Platelet DG rel,TWEAK-Fn14 inh,TRAIL sens C8,TROY signal inh,PPC-1+TRAIL kill
COc1ccc(C2C(C(=O)N3CCOCC3)c3ccccc3C(=O)N2c2ccc(OC)cc2)cc1 (stereo not given),-,-,-,-,-,-
CCN(CC)CCCNCC(=O)Nc1ccc(OC)c(Cl)c1,-,-,.,.,.,-
COc1cc(/C=N/n2cnnc2)ccc1OC(=O)c1ccncc1,-,-,-,-,63,-
COc1ccc(/C=N/NC(=O)c2cc3cc(OC)c(OC)cc3[nH]2)cc1,-,-,-,-,-,.
Cc1ccc(CS(=O)(=O)c2ccc(C(=O)N3CCCCC3)cc2[N+](=O)[O-])cc1,-,-,-,-,-,-
Cc1c(C(=O)Nc2ccc3c(c2)OCCO3)sc2nc(-c3ccccc3)cn12,-,-,85,-,67,-
COc1ccc([N+](=O)[O-])c(S(=O)(=O)c2ccccc2)n1,-,-,97,-,72,-
Cc1ccc(S(=O)(=O)N2CCN(C(=O)CSc3nccn3C)CC2)cc1,-,-,-,-,60,-
CCOC(=O)N1CCN(c2ncnc3c2cnn3-c2ccc(Cl)cc2)CC1,-,-,.,.,.,-
N#CC1=C(N)OC2=C(C(=O)CC(c3ccccc3)C2)C1c1cccnc1 (stereo not given),-,-,-,-,-,-
CCN(CC)C(=O)CSc1n[nH]c(=S)n1N,-,-,84,-,-,-
COc1ccccc1C1CCN(c2cc(O)ccc2[N+](=O)[O-])CC1,-,-,-,-,57,-
CN1CCN(c2ccc(S(=O)(=O)N3CCCCC3)cc2NC(=O)CSC(C)(C)C)CC1,.,.,-,-,-,.
Cc1occc1C(=O)O/N=C(\N)c1ccc(Cl)cc1,-,-,-,87,-,-
CCC(=O)C1CCCN(C(=O)c2ccc(OC3CCN(C(=O)CCOC)CC3)cc2)C1 (stereo not given),-,-,88,-,-,.
COc1cccc(N2CCN(c3ncnc4c3cnn4-c3ccc(C)cc3C)CC2)c1,-,-,106,93,80,-
CN(C)c1ccnc(Nc2ccccc2)c1C#N,-,-,-,-,-,-
O=C(Nc1cccc(-c2nc3ccccc3s2)c1)c1cccs1,-,-,-,-,-,-
Cc1[nH]c2ccccc2c1C(=O)C(C)OC(=O)c1ccccc1NCCO (stereo not given),.,-,53,-,-,.
CCOc1cccc2cc(-c3cn4cc(C)ccc4n3)c(=O)oc12,-,-,-,66,-,-
COc1ccc(N2CCN(C3CC(=O)N(Cc4ccc(N5CCCC5=O)cc4)C3=O)CC2)cc1 (stereo not given),-,-,-,-,-,-
Cc1ccccc1C(=O)N1CCN(c2ccc(NC(=O)c3ccc4c(c3)OCCO4)cc2)CC1,-,-,73,-,-,.
CC(=O)c1ccc(NC(=O)c2ccn[nH]2)cc1,-,50,-,-,-,-
Cc1c(C(=O)O)sc(S(=O)(=O)N2CCN(C(=O)Cc3ccccc3Cl)CC2)c1C(=O)O,.,.,-,-,-,.
COc1ccc(-c2cc3nc(NCc4ccc(C)cc4C)n(C)c(=O)c3s2)cc1OC,.,.,76.0,-,-,.
SMILES,HSP90 inh,Platelet DG rel,TWEAK-Fn14 inh,TRAIL sens C8,TROY signal inh,PPC-1+TRAIL kill
N#C/C(=C/c1ccc(Sc2nc3ccccc3[nH]2)o1)c1cccc(F)c1,-,-,-,-,55,-
CCn1c(C)cc(C(=O)CN2C(=O)c3ccccc3S2(=O)=O)c1C,.,.,92.9,-,82.5,.
CN(C)c1ccc(/C=C2\CCC/C(=C\c3ccccc3)C2=O)cc1,-,-,-,-,-,-
COc1cccc(/C=N/NC(=O)C(C)n2nc(C)c([N+](=O)[O-])c2C)c1O (stereo not given),-,-,-,55,-,-
Cc1cccc(C)c1NC(=O)COC(=O)/C=C/c1ccc(S(=O)(=O)N2CCOCC2)cc1,.,.,-,-,-,.
COc1ccc(-c2nnc(SCC(=O)c3cc(C)n(Cc4cccs4)c3C)o2)cc1,-,-,-,-,-,-
COc1cc(/C=N/Nc2nc(C)cc(C)n2)ccc1OC(=O)c1ccco1,-,-,-,-,-,-
COC(=O)c1sc2nc(-c3ccco3)ccc2c1N,-,-,-,57,-,-
O=C(c1ccccc1)C(c1ccccc1)c1ccccc1,.,-,-,-,-,.
CN(C)c1ccnc2c[cH-]cc12.[Fe].c1ccc(-[c-]2[c-](-c3ccccc3)[c-](-c3ccccc3)[c-](-c3ccccc3)[c-]2-c2ccccc2)cc1 (stereo not given),.,-,-,88.7!,-,-
CCOC(=O)CC1CCCCN1Cc1cn[nH]c1-c1ccc(F)cc1F (stereo not given),-,-,-,-,-,-
Cc1ccc2oc(-c3cccc(NC(=S)NC(=O)/C=C/c4ccco4)c3)nc2c1,-,-,90,-,77,-
Cc1ccc(N(CC(=O)Nc2c(C)cccc2C)S(C)(=O)=O)cc1,-,-,-,-,-,.
CC(=O)C(C(C)=O)c1c(Cl)c(O)c(O)c2c(C(=O)c3ccccc3)coc12,-,-,76,-,-,-

# From PubChem
